Whole data set: some 16,000 sequences, median “rpm ratio (pull-down/input)” near 0.5, cut for the highest 2% near 5.5. Shown is part of a subset that was picked to be rich in the highest values.

This passage reports binding signal results from article PMC12820563, “FoxP3 forms a head-to-head dimer in vivo and stabilizes its multimerization on adjacent microsatellites”.

For this assay, the target named is T1, MBP-FoxP3dN (Mus musculus, UniProt Q99JB6 188-423).
T1 sequence: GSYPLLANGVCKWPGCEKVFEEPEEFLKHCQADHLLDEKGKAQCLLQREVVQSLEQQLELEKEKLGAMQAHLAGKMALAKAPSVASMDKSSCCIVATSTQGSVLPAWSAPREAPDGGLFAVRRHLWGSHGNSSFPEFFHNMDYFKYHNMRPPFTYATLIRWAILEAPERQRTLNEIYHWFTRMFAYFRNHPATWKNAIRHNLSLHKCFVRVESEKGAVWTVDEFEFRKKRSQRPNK
Kind of assay: PD-seq (MBP pull-down with sequencing); 20 mM Tris-HCl pH 7.5, 100 mM NaCl, 1.5 mM MgCl2, 0.4 uM protein, 0.1 uM dsDNA library, 30 min, room temperature, amylose pull-down; high values mean tight binding. The note with it: protein: recombinant; tags: His6-MBP; chain copies: 2; dsDNA, one strand shown. An outline of the steps: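 A fragment of mouse FoxP3 or FoxP1 without its N-terminus, carrying a His6-MBP tag and produced in E. coli, was combined at 0.4 µM with a 0.1 µM degenerate double-stranded DNA library filled in with Klenow. The mixture sat for 30 min at room temperature in Tris pH 7.5 buffer containing NaCl and MgCl2. Protein–DNA complexes were captured on amylose resin, washed three times, and the DNA was freed with proteinase K, barcoded by PCR and sequenced on Illumina. Binding is expressed as reads-per-million enrichment of pull-down over input, with replicates pooled.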
For the sequence “GATGATTGTTCTCCCAGCTGATGAATTTCTTTGTTCGAGTAAACAAATTTTCCTAATCTTTCTGTTCAAGCGCCATCTAC”, the binding signal is 2.28 RPM ratio (pull-down/input).

With “GATGATTGTTCTCCCAGCTGATGAATTGTCCGAATCGAGTAAACAAATTTTCCTAATCTTTCTGTTCAAGCGCCATCTAC”, the binding signal was 0.272 RPM ratio (pull-down/input).

In the case of “GATGATTGTTCTCCCAGCTGATGAATTTTTCGTGTCGAGTAAACAAATTTTCCTAATCTTTCTGTTCAAGCGCCATCTAC”, the binding signal was 0.363 RPM ratio (pull-down/input).

For “GATGATTGTTCTCCCAGCTGATGAATTAGTTGTCTCGAGTAAACAAATTTTCCTAATCTTTCTGTTCAAGCGCCATCTAC”, the binding signal is 5.87 RPM ratio (pull-down/input).

In the case of “GATGATTGTTCTCCCAGCTGATGAATTCGTCGTCTCGAGTAAACAAATTTTCCTAATCTTTCTGTTCAAGCGCCATCTAC”, the binding signal is 1.31 RPM ratio (pull-down/input).

“GATGATTGTTCTCCCAGCTGATGAATTTCATTGGTCGAGTAAACAAATTTTCCTAATCTTTCTGTTCAAGCGCCATCTAC”: the binding signal was 1.11 RPM ratio (pull-down/input).

Regarding “GATGATTGTTCTCCCAGCTGATGAATTTGCCCTGTCGAGTAAACAAATTTTCCTAATCTTTCTGTTCAAGCGCCATCTAC”, the binding signal is 0.487 RPM ratio (pull-down/input).

For the sequence “GATGATTGTTCTCCCAGCTGATGAATTGATCTAATCGAGTAAACAAATTTTCCTAATCTTTCTGTTCAAGCGCCATCTAC”, the binding signal is 0.356 RPM ratio (pull-down/input).

Turning to “GATGATTGTTCTCCCAGCTGATGAATTCTGTTGTTCGAGTAAACAAATTTTCCTAATCTTTCTGTTCAAGCGCCATCTAC”, the binding signal is 7.51 RPM ratio (pull-down/input).

Turning to “GATGATTGTTCTCCCAGCTGATGAATTGTTTTGGTCGAGTAAACAAATTTTCCTAATCTTTCTGTTCAAGCGCCATCTAC”, the binding signal was 3.65 RPM ratio (pull-down/input).

On to “GATGATTGTTCTCCCAGCTGATGAATTTCTGCAATCGAGTAAACAAATTTTCCTAATCTTTCTGTTCAAGCGCCATCTAC”, for which the binding signal was 3.01 RPM ratio (pull-down/input).

As to “GATGATTGTTCTCCCAGCTGATGAATTCCTTTTATCGAGTAAACAAATTTTCCTAATCTTTCTGTTCAAGCGCCATCTAC”, the binding signal is 0.345 RPM ratio (pull-down/input).

In the case of “GATGATTGTTCTCCCAGCTGATGAATTATCGGTCTCGAGTAAACAAATTTTCCTAATCTTTCTGTTCAAGCGCCATCTAC”, the binding signal was 0.382 RPM ratio (pull-down/input).

Take “GATGATTGTTCTCCCAGCTGATGAATTTCAAGTTTCGAGTAAACAAATTTTCCTAATCTTTCTGTTCAAGCGCCATCTAC”: the binding signal was 0.283 RPM ratio (pull-down/input).

With “GATGATTGTTCTCCCAGCTGATGAATTTGTCTTCTCGAGTAAACAAATTTTCCTAATCTTTCTGTTCAAGCGCCATCTAC”, the binding signal is 4.22 RPM ratio (pull-down/input).

Take “GATGATTGTTCTCCCAGCTGATGAATTTGCGTATTCGAGTAAACAAATTTTCCTAATCTTTCTGTTCAAGCGCCATCTAC”: the binding signal is 4.16 RPM ratio (pull-down/input).

For “GATGATTGTTCTCCCAGCTGATGAATTCCGCATCTCGAGTAAACAAATTTTCCTAATCTTTCTGTTCAAGCGCCATCTAC”, the binding signal was 6.95 RPM ratio (pull-down/input).

As for “GATGATTGTTCTCCCAGCTGATGAATTCCTGAAATCGAGTAAACAAATTTTCCTAATCTTTCTGTTCAAGCGCCATCTAC”, the binding signal is 0.237 RPM ratio (pull-down/input).

Regarding “GATGATTGTTCTCCCAGCTGATGAATTCTTTTGATCGAGTAAACAAATTTTCCTAATCTTTCTGTTCAAGCGCCATCTAC”, the binding signal was 0.285 RPM ratio (pull-down/input).

Regarding “GATGATTGTTCTCCCAGCTGATGAATTAGCCTCCTCGAGTAAACAAATTTTCCTAATCTTTCTGTTCAAGCGCCATCTAC”, the binding signal was 1.57 RPM ratio (pull-down/input).

In the case of “GATGATTGTTCTCCCAGCTGATGAATTATGATGTTCGAGTAAACAAATTTTCCTAATCTTTCTGTTCAAGCGCCATCTAC”, the binding signal is 3.29 RPM ratio (pull-down/input).

Consider “GATGATTGTTCTCCCAGCTGATGAATTATGTTATTCGAGTAAACAAATTTTCCTAATCTTTCTGTTCAAGCGCCATCTAC”, for which the binding signal is 7.23 RPM ratio (pull-down/input).

Take “GATGATTGTTCTCCCAGCTGATGAATTTTTGGTGTCGAGTAAACAAATTTTCCTAATCTTTCTGTTCAAGCGCCATCTAC”: the binding signal was 0.396 RPM ratio (pull-down/input).

In the case of “GATGATTGTTCTCCCAGCTGATGAATTGTTTCTGTCGAGTAAACAAATTTTCCTAATCTTTCTGTTCAAGCGCCATCTAC”, the binding signal was 1 RPM ratio (pull-down/input).

Take “GATGATTGTTCTCCCAGCTGATGAATTATGCCTCTCGAGTAAACAAATTTTCCTAATCTTTCTGTTCAAGCGCCATCTAC”: the binding signal is 6.22 RPM ratio (pull-down/input).

On to “GATGATTGTTCTCCCAGCTGATGAATTCATGCATTCGAGTAAACAAATTTTCCTAATCTTTCTGTTCAAGCGCCATCTAC”, for which the binding signal was 5.77 RPM ratio (pull-down/input).

As to “GATGATTGTTCTCCCAGCTGATGAATTGTTTGCCTCGAGTAAACAAATTTTCCTAATCTTTCTGTTCAAGCGCCATCTAC”, the binding signal is 5.67 RPM ratio (pull-down/input).

As to “GATGATTGTTCTCCCAGCTGATGAATTATTTGTGTCGAGTAAACAAATTTTCCTAATCTTTCTGTTCAAGCGCCATCTAC”, the binding signal was 2.76 RPM ratio (pull-down/input).

“GATGATTGTTCTCCCAGCTGATGAATTAGTTTCTTCGAGTAAACAAATTTTCCTAATCTTTCTGTTCAAGCGCCATCTAC”: the binding signal was 2.72 RPM ratio (pull-down/input).

As to “GATGATTGTTCTCCCAGCTGATGAATTTTTTGAATCGAGTAAACAAATTTTCCTAATCTTTCTGTTCAAGCGCCATCTAC”, the binding signal was 0.229 RPM ratio (pull-down/input).

As to “GATGATTGTTCTCCCAGCTGATGAATTTTATTTGTCGAGTAAACAAATTTTCCTAATCTTTCTGTTCAAGCGCCATCTAC”, the binding signal was 6.21 RPM ratio (pull-down/input).

On to “GATGATTGTTCTCCCAGCTGATGAATTTCTGTCTTCGAGTAAACAAATTTTCCTAATCTTTCTGTTCAAGCGCCATCTAC”, for which the binding signal was 0.368 RPM ratio (pull-down/input).

As to “GATGATTGTTCTCCCAGCTGATGAATTTTTTGAGTCGAGTAAACAAATTTTCCTAATCTTTCTGTTCAAGCGCCATCTAC”, the binding signal is 0.237 RPM ratio (pull-down/input).

With “GATGATTGTTCTCCCAGCTGATGAATTGTGGTACTCGAGTAAACAAATTTTCCTAATCTTTCTGTTCAAGCGCCATCTAC”, the binding signal is 1.06 RPM ratio (pull-down/input).

As to “GATGATTGTTCTCCCAGCTGATGAATTGCTTGTCTCGAGTAAACAAATTTTCCTAATCTTTCTGTTCAAGCGCCATCTAC”, the binding signal was 1.71 RPM ratio (pull-down/input).

Regarding “GATGATTGTTCTCCCAGCTGATGAATTCTGTGTTTCGAGTAAACAAATTTTCCTAATCTTTCTGTTCAAGCGCCATCTAC”, the binding signal is 3.31 RPM ratio (pull-down/input).

Turning to “GATGATTGTTCTCCCAGCTGATGAATTTTGCTTCTCGAGTAAACAAATTTTCCTAATCTTTCTGTTCAAGCGCCATCTAC”, the binding signal was 2.58 RPM ratio (pull-down/input).

For the sequence “GATGATTGTTCTCCCAGCTGATGAATTAACGCATTCGAGTAAACAAATTTTCCTAATCTTTCTGTTCAAGCGCCATCTAC”, the binding signal is 6.02 RPM ratio (pull-down/input).

As for “GATGATTGTTCTCCCAGCTGATGAATTTATGCATTCGAGTAAACAAATTTTCCTAATCTTTCTGTTCAAGCGCCATCTAC”, the binding signal is 7.56 RPM ratio (pull-down/input).

“GATGATTGTTCTCCCAGCTGATGAATTTTTTGTCTCGAGTAAACAAATTTTCCTAATCTTTCTGTTCAAGCGCCATCTAC”: the binding signal was 0.367 RPM ratio (pull-down/input).
